Measured values published in ChEMBL document CHEMBL5308504, “Tm Shift (DSF) assay results for EUbOPEN Chemogenomics Library” (2023).

Key:
Settings in all cases: Compound concentration 20.0 uM, Protein concentration 2.0 uM, Result type QC Liability
[1] = molecular target: Tyrosine-protein kinase ABL1 (Homo sapiens) (UniProt P00519)
[2] = molecular target: Cyclin-dependent kinase 2 (Homo sapiens) (UniProt P24941)
[3] = molecular target: Casein kinase I isoform delta (Homo sapiens) (UniProt P48730)
[4] = molecular target: Glycogen synthase kinase-3 beta (Homo sapiens) (UniProt P49841)
[5] = molecular target: Mitogen-activated protein kinase 1 (Homo sapiens) (UniProt P28482)
[6] = molecular target: T1, Aurora kinase A (Homo sapiens) (UniProt O14965)
T1 sequence (whole entry): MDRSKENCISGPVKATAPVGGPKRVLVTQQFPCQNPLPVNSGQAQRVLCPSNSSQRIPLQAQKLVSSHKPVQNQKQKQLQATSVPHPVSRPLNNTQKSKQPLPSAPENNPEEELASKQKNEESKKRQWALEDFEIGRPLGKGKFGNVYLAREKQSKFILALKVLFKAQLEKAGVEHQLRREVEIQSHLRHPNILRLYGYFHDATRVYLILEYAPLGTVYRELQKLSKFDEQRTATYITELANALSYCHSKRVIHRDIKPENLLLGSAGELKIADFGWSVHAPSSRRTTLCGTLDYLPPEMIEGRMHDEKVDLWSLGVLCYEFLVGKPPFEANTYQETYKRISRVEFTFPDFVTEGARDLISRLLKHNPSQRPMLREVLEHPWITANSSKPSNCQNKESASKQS

Sequence of Tyrosine-protein kinase ABL1 (Homo sapiens) (P00519 whole entry): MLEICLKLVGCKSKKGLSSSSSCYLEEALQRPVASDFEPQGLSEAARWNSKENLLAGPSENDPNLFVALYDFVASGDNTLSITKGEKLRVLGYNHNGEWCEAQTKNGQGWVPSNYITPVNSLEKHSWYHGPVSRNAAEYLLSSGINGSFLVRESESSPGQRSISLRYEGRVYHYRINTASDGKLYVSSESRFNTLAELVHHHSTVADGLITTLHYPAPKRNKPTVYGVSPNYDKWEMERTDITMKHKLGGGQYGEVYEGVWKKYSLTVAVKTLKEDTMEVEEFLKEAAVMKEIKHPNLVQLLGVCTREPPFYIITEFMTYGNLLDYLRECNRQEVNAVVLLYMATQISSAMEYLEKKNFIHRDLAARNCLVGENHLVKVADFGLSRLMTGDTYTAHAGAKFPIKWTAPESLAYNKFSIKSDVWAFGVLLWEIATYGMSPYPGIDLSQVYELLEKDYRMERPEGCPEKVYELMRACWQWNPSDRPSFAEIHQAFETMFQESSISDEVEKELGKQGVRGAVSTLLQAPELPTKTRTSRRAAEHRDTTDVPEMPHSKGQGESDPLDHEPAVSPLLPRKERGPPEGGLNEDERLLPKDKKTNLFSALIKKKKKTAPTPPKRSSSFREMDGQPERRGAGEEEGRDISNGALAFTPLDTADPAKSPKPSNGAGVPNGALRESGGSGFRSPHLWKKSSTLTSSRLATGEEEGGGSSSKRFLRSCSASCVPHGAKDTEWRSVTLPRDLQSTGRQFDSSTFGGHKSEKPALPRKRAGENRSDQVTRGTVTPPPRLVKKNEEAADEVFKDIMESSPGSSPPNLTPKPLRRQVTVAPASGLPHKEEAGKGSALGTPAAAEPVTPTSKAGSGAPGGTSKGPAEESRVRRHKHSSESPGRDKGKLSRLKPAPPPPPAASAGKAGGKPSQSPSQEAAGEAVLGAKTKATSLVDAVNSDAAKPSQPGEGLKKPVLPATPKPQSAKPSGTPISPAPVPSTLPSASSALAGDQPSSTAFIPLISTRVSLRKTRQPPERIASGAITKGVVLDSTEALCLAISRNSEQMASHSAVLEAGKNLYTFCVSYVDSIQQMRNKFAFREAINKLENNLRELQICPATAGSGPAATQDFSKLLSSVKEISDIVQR
Sequence of Casein kinase I isoform delta (Homo sapiens) (P48730 whole entry, looked up, canonical isoform): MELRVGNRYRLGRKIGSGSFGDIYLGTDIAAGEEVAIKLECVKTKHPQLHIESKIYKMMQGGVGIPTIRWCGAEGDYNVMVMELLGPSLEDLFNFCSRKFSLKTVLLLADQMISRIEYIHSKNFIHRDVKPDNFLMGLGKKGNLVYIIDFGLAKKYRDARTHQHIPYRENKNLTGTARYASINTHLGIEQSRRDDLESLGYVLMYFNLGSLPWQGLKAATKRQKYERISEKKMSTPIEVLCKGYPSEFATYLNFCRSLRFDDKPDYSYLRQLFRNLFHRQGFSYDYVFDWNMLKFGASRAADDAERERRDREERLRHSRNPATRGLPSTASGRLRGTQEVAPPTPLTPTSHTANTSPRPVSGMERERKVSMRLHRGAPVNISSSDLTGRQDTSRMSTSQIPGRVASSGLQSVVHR
Sequence of Mitogen-activated protein kinase 1 (Homo sapiens) (P28482 whole entry): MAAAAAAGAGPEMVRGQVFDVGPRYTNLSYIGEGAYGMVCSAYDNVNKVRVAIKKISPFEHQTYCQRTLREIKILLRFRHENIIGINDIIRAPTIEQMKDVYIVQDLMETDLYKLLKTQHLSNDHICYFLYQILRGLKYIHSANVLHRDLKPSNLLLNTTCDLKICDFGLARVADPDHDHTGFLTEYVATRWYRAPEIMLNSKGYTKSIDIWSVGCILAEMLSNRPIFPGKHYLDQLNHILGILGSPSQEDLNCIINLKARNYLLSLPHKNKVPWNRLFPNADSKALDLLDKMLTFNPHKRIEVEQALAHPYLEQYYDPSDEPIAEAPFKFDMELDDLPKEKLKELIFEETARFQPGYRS
Sequence of Glycogen synthase kinase-3 beta (Homo sapiens) (P49841 whole entry, looked up): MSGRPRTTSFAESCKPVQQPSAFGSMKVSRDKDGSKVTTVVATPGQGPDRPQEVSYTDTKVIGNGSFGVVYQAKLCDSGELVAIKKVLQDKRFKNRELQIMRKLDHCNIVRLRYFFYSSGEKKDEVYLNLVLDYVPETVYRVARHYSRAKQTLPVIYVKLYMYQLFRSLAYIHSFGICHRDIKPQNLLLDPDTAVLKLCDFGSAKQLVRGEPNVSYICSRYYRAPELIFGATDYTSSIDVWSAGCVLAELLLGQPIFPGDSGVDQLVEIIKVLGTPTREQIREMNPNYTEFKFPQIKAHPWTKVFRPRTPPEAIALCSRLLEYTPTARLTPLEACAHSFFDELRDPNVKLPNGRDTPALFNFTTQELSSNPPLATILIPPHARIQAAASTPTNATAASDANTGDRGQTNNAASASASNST

| SMILES | ΔTm [1] [°C] | ΔTm [2] [°C] | ΔTm [3] [°C] | ΔTm [4] [°C] | ΔTm [5] [°C] | ΔTm [6] [°C] |
| --- | --- | --- | --- | --- | --- | --- |
| Nc1ncnc2c1c(I)cn2[C@@H]1O[C@H](CO)[C@@H](O)[C@H]1O | 2.09 | 6.73 | 5.26 | 2.65 | 1.65 | 2.13 |
| CC(C)(C)c1cnc(CSc2cnc(NC(=O)C3CCN(CC(=O)NCCOCCOCCOCCNc4cccc5c4C(=O)N(C4CCC(=O)NC4=O)C5=O)CC3)s2)o1 (centres undefined) | -2.84 | 9.12 | 0 | 10.8 | 0.99 | 7.5 |
| CCO[C@@H](Cc1ccc(OCCc2ccc(OS(C)(=O)=O)cc2)cc1)C(=O)O | 0.03 | 0.41 | -0.31 | -0.58 | 0.21 | 0.09 |
| CC(C)C(=O)N[C@@H]1CCN(C(=O)Nc2nc3c(s2)-c2nc(-c4ccccc4Cl)ncc2CC3)C1 | 2.72 | 0.75 | 2.85 | 0.38 | 0.99 | 2.98 |
| O=C(Nc1cccc(Nc2nccc(Nc3cccc(C(F)(F)F)c3)n2)c1)C1CC1 | 1.63 | 1.44 | 1.09 | 3.86 | 0.42 |  |
| COc1cc(Nc2cnc(C#N)c(O[C@H](C)CN(C)C)n2)ncc1-c1cnn(C)c1 | 3.91 | 0.23 | 2.14 | 3.03 | 0.5 | 1.18 |
| CCO[C@H](COc1ccc(C(F)(F)F)cc1)CSc1ccc(OCC(=O)O)c(C)c1 | 0.26 | 0.43 | 0.11 | -0.41 | 0.32 | -1.04 |
| Nc1nccc(-c2c(-c3ccc(F)cc3)ncn2C2CCN(Cc3ccon3)CC2)n1 | 0.7 | 0.23 | 10.1 | 6.87 | 0.36 | -0.88 |
| CC[C@H](NC(=O)[C@H](C)NC)C(=O)N1C[C@@H](O)C[C@H]1Cc1c(-c2[nH]c3cc(F)ccc3c2C[C@@H]2C[C@H](O)CN2C(=O)[C@H](CC)NC(=O)[C@H](C)NC)[nH]c2cc(F)ccc12 | 0.09 | 0.28 | 1.26 | -0.88 | 0.38 | -1.51 |
| NC(=O)OC[C@H](NC(=O)Cn1nc(-c2ccc(Cl)cc2)n(C[C@H](O)C(F)(F)F)c1=O)c1cccc(C(F)(F)F)c1 | 1.4 | 1.62 | 0.82 | 2.1 | 1.35 | 0.82 |
| COc1ccc(C(=O)N[C@H](C)c2cccc(C(=O)Nc3nc4c(s3)CN(C)CC4)c2)cc1C | 0.22 | 0.42 | 0.41 | -0.51 | 0.45 | 0.16 |
| c1ccc2c(c1)SCc1c-2[nH]c2ccccc12 | -6.18 | -4.12 | -0.03 | 1.83 | 0.46 | -4.16 |
| CCCCCCC(Sc1nc(Cl)cc(NCc2ccc(-c3ccccc3)cc2)n1)C(=O)O (centres undefined) | -0.03 | -0.83 | 0 | 0 | 0 | -1.22 |
| CCn1c(=O)c2c(C)c(C(=O)N3CCC(O)CC3)sc2n(CCC(F)(F)F)c1=O | 0.35 | 0.49 | 0.3 | -0.42 | 0.14 | 0.03 |
| CCN(C)C(=O)c1ccc2c(c1)NC(=O)/C2=C(\NC1CCN(C)CC1)c1ccccc1 | -0.14 | 0.01 | 0.23 | 2.01 | 0.03 | -0.37 |
| CP(C)(=O)c1ccc(CNC(=O)C2CCN(S(=O)(=O)c3cc(Cl)cc(Cl)c3)CC2)cc1 | 0.74 | 0.5 | 0.35 | -0.16 | 0.45 | -0.19 |
| Nc1c(CC(=O)O)cccc1C(=O)c1ccc(Br)cc1 | 1.3 | 0.36 | 0.21 | 0.59 | 0.2 | 0.08 |
| Cn1cc(Nc2nccc(N3CC4CCC(C3)N4C(=O)[C@@H]3CC3(F)F)n2)cn1 | 1.98 | 2.84 | 0.33 | 0.6 | 0.56 | 8.08 |
| Cc1nc2cccnc2n2c(-c3cc(C(C)(C)O)ncc3Cl)nnc12 | -0.85 | 0.85 | 0.33 | -0.45 | 0.31 | -0.06 |
| O=C1Nc2ccc(C(=O)c3ccco3)cc2C1=Cc1cc(Cl)c(O)c(Cl)c1 | 4.46 | 0.67 | 3.71 | 5.93 | 0.54 | 5.03 |
| O=C(O)[C@]1(Cc2cccc(Nc3nccs3)n2)CC[C@@H](Oc2cccc(Cl)c2F)CC1 | 17.2 | 5.36 | 1.53 | 8.49 | 1.32 | 25.4 |
| COc1ccc(-c2c(-c3ccccc3)oc3ncnc(O[C@H](C)CCCCC(=O)O)c23)cc1 | -0.07 | -2.59 | -0.84 | -2 | -3.65 | 5.26 |
| COC[C@@H](C)N[C@H]1CC[C@H](Nc2cc(-c3cccc(NCC4(C#N)CCOCC4)n3)c(Cl)cn2)CC1 | 0.33 | -1.43 | 0.03 | -0.08 | 0.43 | 0.38 |
| CC1CNCCc2c1nc1ccnn1c2N1CC(C(=O)N2CCC(C)(C)C2)C1 (centres undefined) | 0.04 | 0.37 | 0.46 | -0.58 | 0.2 | -0.21 |
| CC(C)S(=O)(=O)c1ccccc1Nc1nc(N[C@@H]2CCCN(CCCCCCCNC(=O)COc3cccc4c3C(=O)N(C3CCC(=O)NC3=O)C4=O)C2)ncc1Cl (some centres undefined) | 8.06 | 4.21 | 3.26 | 11.1 | 3.07 | 10.6 |
